Where “and” joins values, the source holds several entries; their conditions need not be identical. Equal values may be shown once. Inconclusive results are not listed. Entries that show only a call come without a potency. Where a structure was tested more than once in an assay, its records may differ in their call. Calls of active or inactive are those of the source. Calls come from the whole dose curve.
target: Acetylcholinesterase (Homo sapiens) (UniProt P22303); assay: Acetylcholinesterase (AChE) small molecule antagonists: fluorescence cell-based qHTS assay (AID 1347398); details: SH-SY5Y cells; Potency: AChE activity; series mostly up to 115 µM; activity change, negative = inhibition: at the top concentration; note: nearly all actives have a fitted effect of over 50% in size
Description: National Center for Advancing Translational Sciences [NCATS]
Division of Preclinical Innovation [DPI]
U.S. Environmental Protection Agency [EPA]
National Institutes of Environmental Health Sciences [NIEHS]
National Toxicology Program [NTP]
U.S. Food and Drug Administration [FDA]
Acetylcholinesterase (AChE) is the primary cholinesterase in the body that hydrolyzes a key neurotransmitter, acetylcholine. Inhibition of AChE activity can lead to neurotoxicity. Known inhibitors of AChE include organophosphorous pesticides (OP), chemical warfare agents, drugs, and various phytochemicals.
A homogenous cell-based assay using Amplitetrade mark Fluorimetric Acetylcholinesterase Assay Kit *Green Fluorescence* (AAT Bioquest, Sunnyvale, CA) was used to evaluate the chemicals in the Tox21 10K library that inhibit AChE activity. The assay uses Thiolite Green to quantify the thiocholine produced from the hydrolysis of acetylthiocholine by AChE from the SH-SY5Y cells. AChE can hydrolyze acetylthiocholine to create thiocholine. Thiolite Green is fluorescent when reacting with thiocholine. It has spectral properties similar to those of fluorescein. The fluorescence intensity of Thiolite Green is used to measure AChE activity. Its signal can be easily read by a fluorescence microplate reader at Ex/Em = 490/520 nm.
Tox21 Assay Protocol Summary:
For cell-based AChE assay, 2,000 SH-SY5Y cells in 4 uL/well were dispensed into black, clear-bottom 1536-well plates using a Multidrop Combi (Thermo Scientific) dispenser. The assay plates were incubated overnight at 37 C to allow cells to attach to the wells, followed by the transfer of 23 nL compound or DMSO (vehicle control) by a Pintool station (Wako Automation, CA). The plates were incubated for 30 min at 37 C and 5% CO2, followed by the addition of 4 uL of detection cocktail solution (ThioliteGreen, acetylthiocholine) into each well using Flying Reagent Dispenser (Beckman Coulter, CA) and then following 40 min incubation at room temperature. Fluorescent intensity (Ex/Em = 490/520 nm) was measured using an Envision plate reader (PerkinElmer, MA).
Potency is the fitted concentration of half-maximal effect.

Sequence of Acetylcholinesterase (Homo sapiens) (P22303 whole entry, looked up): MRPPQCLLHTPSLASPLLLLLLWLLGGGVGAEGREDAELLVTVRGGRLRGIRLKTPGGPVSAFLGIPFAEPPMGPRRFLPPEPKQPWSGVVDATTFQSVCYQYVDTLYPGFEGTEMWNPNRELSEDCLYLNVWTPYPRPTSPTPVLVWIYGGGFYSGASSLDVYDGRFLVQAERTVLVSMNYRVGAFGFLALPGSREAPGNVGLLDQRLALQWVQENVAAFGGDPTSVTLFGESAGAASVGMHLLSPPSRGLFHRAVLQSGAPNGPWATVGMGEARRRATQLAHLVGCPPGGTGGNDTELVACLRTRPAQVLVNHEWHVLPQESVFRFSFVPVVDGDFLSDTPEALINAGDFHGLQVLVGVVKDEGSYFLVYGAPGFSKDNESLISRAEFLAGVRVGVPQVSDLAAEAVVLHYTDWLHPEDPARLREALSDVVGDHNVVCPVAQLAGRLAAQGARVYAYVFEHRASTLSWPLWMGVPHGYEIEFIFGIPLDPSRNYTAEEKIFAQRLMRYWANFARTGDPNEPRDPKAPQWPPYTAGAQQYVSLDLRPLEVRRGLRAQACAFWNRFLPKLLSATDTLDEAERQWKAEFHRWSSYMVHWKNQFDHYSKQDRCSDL

| SMILES | Potency | activity change, negative = inhibition |
| --- | --- | --- |
| CCNc1nc(Cl)nc(NC(C)(C)C#N)n1 | inactive |  |
| CCOP(=O)(O)OCC (tested in a mixture with another compound) | inactive and 39.6 µM (active) |  |
| CCC[CH2][Sn]([Cl])([Cl])[CH2]CCC | inactive |  |
| ClCc1ccccn1 | inactive |  |
| C[N+](C)(C)C | inactive |  |
| Clc1cccc(Cl)c1 | inactive |  |
| O=C1Nc2ccc(Cl)cc2C(c2ccccc2)=NC1O (stereo not given) | inactive |  |
| Clc1ccc(C(Cl)(Cl)Cl)cc1 | inactive |  |
| CC(C)(C#N)N=NC(C)(C)C#N | inactive |  |
| N#Cc1nn(-c2c(Cl)cc(C(F)(F)F)cc2Cl)c(N)c1S(=O)C(F)(F)F (stereo not given) | inactive |  |
| O=S(=O)(O)C(F)(F)C(F)(F)C(F)(F)C(F)(F)C(F)(F)C(F)(F)C(F)(F)C(F)(F)F | inactive |  |
| CC(C)CON=O | inactive |  |
| [CH3][Sn]([Cl])([Cl])[Cl] | inactive |  |
| O=P(OCCCl)(OCCCl)OCCCl | inactive |  |
| Clc1cccc(C(Cl)(Cl)Cl)n1 | inactive |  |
| N#CC(c1ccccc1)c1ccccc1 | inactive |  |
| O=C(O)CF | inactive |  |
| CC1(C)Cc2cccc(O)c2O1 | inactive |  |
| CN(C)c1nc(=O)n(C2CCCCC2)c(=O)n1C | inactive |  |
| CCCCOCCOC(C)=O | inactive |  |

| SMILES | Potency | activity change, negative = inhibition |
| --- | --- | --- |
| CCOP(=S)(OCC)SCn1c(=O)oc2cc(Cl)ccc21 | inactive |  |
| CCC/C=N/O | 8.6 µM (active) and inactive |  |
| O=[N+]([O-])c1ccc(Cl)c([N+](=O)[O-])c1 |  | -29.5% (inactive) |
| CNC(=O)Oc1cccc2c1OC(C)(C)C2 | 289 nM (active) and 126 nM (active) |  |
| CNC(=S)S | inactive |  |
| CCOC(=O)c1ccccc1N | inactive |  |
| N#CCCCCC#N | inactive |  |
| OCCOCCO | inactive |  |
| O=NN1CCOCC1 | inactive |  |
| Cc1ccc(N=CN(C)C=Nc2ccc(C)cc2C)c(C)c1 | inactive |  |
| Oc1ccc(Cl)cc1Cl | inactive |  |
| CCC1(c2ccc(N)cc2)CCC(=O)NC1=O (stereo not given) | inactive |  |
| c1ccc2c(c1)Nc1ccccc1S2 |  | 0.478% [at 53.7 µM] (inactive) |
| Nc1ncn[nH]1 |  | -0.197% (inactive) |
| CCOP(=S)(OCC)SCSC(C)(C)C | inactive |  |
| CCCCCCCCCc1ccc(O)cc1 | inactive |  |
| Cc1cccc(N=Nc2ccc(N(C)C)cc2)c1 | inactive |  |
| CC(C)(c1ccccc1)c1ccc(O)cc1 | inactive |  |
| N#Cc1cccnc1 | inactive |  |
| CC1CC(=O)O1 (stereo not given) | inactive |  |
